Assay outcomes as filed in PubChem.
Rows were chosen to be rich in hits. Some 19% of all compounds tested hit in one or more screens of this group.
HT1080-NT tox – kills 2HG-producing HT-1080-NT fibrosarcoma cells. 1.6% of 360,000 active. Potency, µM (series often up to 46.1 µM), for the others: at the highest dose activity, negative = less viability, actives largely listed as cytotoxic. HT-1080-NT fibrosarcoma viability, CellTiter-Glo ATP luminescence, 48 h;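 also: NT is the 2HG producing partner of a matched IDH1 knockdown line; potency is read from the fitted curve at half-maximal effect; 0% = DMSO-treated cells and -100% = media-only wells without cells; nearly all actives have a fitted effect of over 55% in size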
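HT-1080-NT fibrosarcoma cells (2HG-overproducing), 750 cells/well in RPMI with 5% FBS, dosed after 2 h and incubated 48 h at 37C. CellTiter-Glo luminescence normalized to DMSO and no-cell wells; concentration-response curves fitted and classed.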
DT40 TDP1 no CPT – qHTS for Inhibitors of human tyrosyl-DNA phosphodiesterase 1 (TDP1): qHTS in cells in absence of CPT; DT40 Tdp1-/- hTDP1 cells, no CPT, ATP luminescence, 48 h; 15% of 420,000 active; Potency, µM (series often up to 46.2 µM), without a hit: top-dose activity change, negative = growth inhibition, most hits filed as inhibitors; also: potency is read from the fitted curve at half-maximal effect; nearly all actives have a fitted effect of over 55% in size
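Cells were dispensed at 400 per well, compounds added by pin tool, plates incubated ≥48 hr at 37 °C, then CellTiter-Glo added for 30 min at room temperature before luminescence reading. Line: DT40 Tdp1-/- complemented with hTDP1; camptothecin omitted.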
IL1B secr inh – inflammasome signaling inhibition, IL-1 beta readout; THP-1 LPS/ATP IL-1B secretion, AlphaLISA, 16 h; hits give low values; activity change, % at 57.5 µM; 4.7% of 360,000 active; AID 743279; in the data active = activity change below about -50%; inconclusive = mostly about -30% to -49%
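Secreted IL-1B measured by AlphaLISA bead assay after 16 h compound exposure of THP-1 cells; compounds (final up to 57.5 uM) added 1 h before LPS (250 ng/mL) and ATP (1.25 mM) stimulation; lower signal means less secretion.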
HT1080 IDH1KD tx – kills HT-1080 cells with IDH1 knockdown; HT-1080 IDH1 knockdown viability, ATP luminescence, 48 h; Potency, µM (doses to about 46.1 µM), inactives show at the highest dose activity, negative = toxicity, actives largely listed as cytotoxic; 2% of 360,000 active; AID 686971;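 also: potency is read from the fitted curve at half-maximal effect; 0% = DMSO wells and -100% = cell-free medium wells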
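Knockdown cells (IDH1KD HT-1080) received compounds 2 h after plating at 750 cells/well and were kept 48 h at 37 °C in 5% FBS RPMI. A CellTiter-Glo luminescence read gave % activity for curve fitting.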
uPA surface inh – cell surface uPA generation inhibition. cell surface uPA generation assay, qHTS. AID 540303. Potency, µM (titrated, usually from 38.3 µM), without a hit: top-dose activity change, negative = inhibition, usual class: inhibitors. 0.31% of 330,000 active; active = well fitted inhibition curve with a large enough effect; inconclusive = small, poorly fitted or top-dose-only effect; inactive = no such curve, though single readings can be large or run the other way; tested in mouse RAW 264.7 cells; also: potency is read from the fitted curve at half-maximal effect; nearly all actives have a fitted effect of over 55% in size
TDP1 cell CPT – growth inhibition of DT40 Tdp1-/-;hTDP1 cells with camptothecin (screen for TDP1 inhibitors). chicken DT40 Tdp1-/-;hTDP1 cells + 20 nM CPT, ATP luminescence, 48 h. Potency, µM (top dose mostly 46.2 µM), inactives show at the top dose activity change, negative = growth inhibition, usual class: inhibitors. 12% of 420,000 active. AID 686979; also: potency is read from the fitted curve at half-maximal effect; nearly all actives have a fitted effect of over 55% in size
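Chicken DT40 Tdp1-/- cells stably complemented with human TDP1 were seeded at 400 cells/well in medium containing 20 nM camptothecin, exposed to pin-transferred compounds, and grown at 37 °C for at least 48 hr. Viability was read as ATP luminescence.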
* marks the source's active call; other numbers are inactive results; ? = inconclusive; nt = not tested or not shown; ! = not active in a repeat. Unless noted, calls follow the shape of the dose curve; as a rule, active = well fitted curve in the direction sought with a large enough effect; inconclusive = small, poorly fitted or top-dose-only effect, or another doubt; inactive = no such curve, though single readings can be large; an effect the other way counts as inactive or inconclusive. Unless noted, % is scaled to controls: 0 for no effect and ±100 for the full control effect.

SMILES | HT1080-NT tox | DT40 TDP1 no CPT | IL1B secr inh | HT1080 IDH1KD tx | uPA surface inh | TDP1 cell CPT
Cc1ccc(S(=O)(=O)N(C)C[C@H]2Oc3ncc(Br)cc3C(=O)N([C@H](C)CO)C[C@@H]2C)cc1 | -5.0% | 23.1µM* | -5.4 | -0.9% | nt | -29.6%
Cc1ccc(Nc2nnc(SCC(=O)NCC3CCCO3)s2)cc1C (stereo not given) | -9.2% | -25.7% | 4.6 | -10.5% | ? | ?
COC(=O)c1cc(C(O)(C(=O)OC)C(F)(F)F)c(/N=C/N(C)C)s1 (stereo not given) | 8.8% | 0.3% | 22.9 | 14.0% | 3.9% | -3.7%
Cn1c(O)c(/C=N/Nc2ccccc2)c(=O)n(C)c1=O | 8.2µM* | -7.1% | -13.9 | 7.31µM* | 2.6% | 22.3%
O=C(OCCc1ccccc1)c1cc(O)c(O)c(O)c1 | -13.6% | 23.1µM* | 37.7 | -22.4% | ? | 18.4µM*
C[C@@H]1CN([C@H](C)CO)C(=O)c2c(c3ccccc3n2C)-c2ccccc2CO[C@H]1CN(C)C(=O)Cc1ccccc1 | -0.2% | 13µM* | -4.5 | 0.3% | nt | 23.1µM*
CN1CCC(N(C)c2ncnc3ccc(Br)cc23)CC1 | -11.1% | ? | -18.1 | -10.1% | 7.9% | ?
CCOC(=O)[C@]12Cc3cc(OC)ccc3[C@H]1N(CC(=O)OC)C(=O)c1cc(OC)ccc12 | ? | 6.51µM* | -56.9* | ? | nt | 18.4µM*
CCC(=O)N1N=C(c2c(O)n(C)c(=O)n(C)c2=O)CC1c1ccccc1 (stereo not given) | ? | 4.11µM* | 250.0 | 6.51µM* | -9.4% | 3.66µM*
CCCCn1c(=O)c(C(=O)Nc2ccccc2)c(O)c2ccccc21 | 9.2% | 4.11µM* | 17.5 | 13.5% | -1.6% | 3.66µM*
C#CCOC(C(=O)OCCN(C)C)(c1ccccc1)c1ccccc1 | nt | 11.9µM* | nt | nt | nt | 21.1µM*
COc1ccc(/C=N\NC(=O)c2cccc(F)c2)cc1COc1ccccc1 | 1.16µM* | 0.651µM* | 77.8 | 0.581µM* | 1.0% | 0.82µM*
COc1ccc(CCn2c(NN=C3CCCCC3)nc3c2c(=O)[nH]c(=O)n3C)cc1 | -19.2% | 16.4µM* | 36.5 | -1.5% | -8.5% | ?
S=P1(Oc2ccccc2)Nc2ccccc2N1 | -1.1% | -13.1% | 14.7 | 5.5% | -4.1% | -1.7%
C=CCC1(Cc2ccsc2)C(=O)NC(=O)NC1=O | 3.0% | -10.3% | -4.8 | -3.2% | 2.0% | -14.8%
O=P(OCC(F)(F)C(F)F)(N1CCCCC1)N1CCCCC1 | -0.1% | 7.3% | -5.2 | 0.3% | -1.7% | -5.3%
CC1(C)CC(=O)C(C2(O)C(=O)NC(=O)NC2=O)=C(O)C1 | -2.4% | -2.6% | 6.9 | 6.7% | 10.0% | -13.1%
CCCCCCCCCC(=O)O[C@H]1CC[C@H]2[C@@H]3CCC4=CC(=O)CC[C@@H]4[C@H]3CC[C@]12C | nt | -0.1% | nt | nt | nt | 18.9%
Cc1ccc2c(c1)C1CN(C)CCC1N2C(=O)COc1ccc(N(C)S(=O)(=O)c2cccs2)cc1 (stereo not given) | -29.1% | ? | -11.3 | -17.7% | -1.5% | -27.8%
Cn1cc(C2=C(c3cn(C4CCN(Cc5ccccn5)CC4)c4ccccc34)C(=O)NC2=O)c2ccccc21 | nt | -5.3% | nt | nt | nt | 4.9%
COC(=O)C1=C(c2cccc(OC)c2OC)C[C@@H]2CC[C@H]1N2C(=O)NCC1CC1 | 5.6% | nt | 4.3 | 10.4% | 11.0% | -19.8%
COc1ccc(-n2nnnc2C(CCSC)N2CCC3(CC2)C(=O)NCN3c2ccccc2)cc1 (stereo not given) | -8.7% | ? | -15.6 | -17.4% | nt | ?
CC1(C)C(=O)C=C[C@@]2(C)C1=C(O)C(=O)[C@@]1(C)C2CC[C@@]2(C)C(c3ccoc3)C[C@H]3O[C@@]321 (stereo not given in full) | nt | 11.6µM* | nt | nt | nt | 11.6µM*
NC(N)=N/N=C/c1ccc(N(c2ccccc2)c2ccccc2)cc1 | ? | 18.4µM* | -54.8* | ? | -8.3% | 16.4µM*
C[C@H](NC(=O)N1C[C@H]2C[C@@H](C1)c1cccc(=O)n1C2)C(=O)Nc1ccc(F)c(F)c1 | -3.7% | ? | 19.1 | -0.8% | -0.9% | 6.8%
SMILES | HT1080-NT tox | DT40 TDP1 no CPT | IL1B secr inh | HT1080 IDH1KD tx | uPA surface inh | TDP1 cell CPT
O=C1C2CCCC1C(N1CCCCC1)CC2 (stereo not given) | 1.5% | -6.3% | -0.7 | -0.6% | -0.5% | 15.3%
Clc1ccc2c(c1)C(OC1CN3CCC1CC3)c1ccccc1CS2 (stereo not given) | -25.5% | 14.6µM* | -104.3* | ? | ? | 16.4µM*
CC[C@@]1(O)C(=O)OCc2c1cc1n(c2=O)Cc2cc3c(N)cccc3nc2-1 | 2.06µM* | 0.13µM* | -112.2* | 1.3µM* | -100.6% | 0.164µM*
CN(C)CCSC1c2ccccc2CSc2ccccc21 (stereo not given) | -15.4% | ? | -2.4 | -5.4% | -18.7% | ?
CCN1C[C@@]2(C)CC[C@@H](OC)[C@@]34C2C(O)[C@@]2(OCO[C@]25CC(OC)C2C[C@@]3(O)C5C2O)C14 (stereo not given in full) | nt | -1.5% | nt | nt | nt | -0.6%
Cc1nc2cc([N+](=O)[O-])ccc2c(=O)n1-c1cccc(Br)c1 | -10.3% | 18.4µM* | -12.4 | -8.7% | -9.9% | ?
C[C@H](CO)N1C[C@H](C)[C@H](CN(C)S(=O)(=O)c2ccc(Cl)cc2)OCc2ccccc2-c2c(n(C)c3ccccc23)C1=O | ? | 9.2µM* | -15.2 | ? | nt | 25.9µM*
COc1ccc(Cl)cc1C(=O)Nc1ccc([N+](=O)[O-])cc1Cl | nt | -10.7% | nt | nt | nt | ?
CC1O[C@@H](O[C@@H]2C(O)C[C@H](O[C@@H]3C(O)C[C@@H](OC4CC[C@@]5(C)C6CC[C@]7(C)C(C8=CC(=O)OC8)CC[C@@]7(O)C6CC[C@@H]5C4)OC3C)OC2C)CC(O)[C@H]1O (stereo not given in full) | nt | 0.731µM* | nt | nt | nt | 1.03µM*
CCOC(=O)[C@]12Cc3cc(OC)ccc3[C@H]1N(CC(=O)OC)C(=O)c1ccccc12 | 5.2% | -28.6% | 32.1 | 5.3% | nt | -17.3%
COC(=O)[C@H]1[C@H]2C[C@@H]3c4[nH]c5cc(OC)ccc5c4CCN3C[C@H]2C[C@@H](OC(=O)/C=C/c2cc(OC)c(OC)c(OC)c2)[C@@H]1OC | ? | 13µM*! | 50.2 | ? | -25.6% | ?
COC(=O)c1cc(NC(=O)Cn2nc(-c3ccccc3)c3c(c2=O)CCCC3)cc(C(=O)OC)c1 | nt | 18.4µM* | nt | nt | nt | ?
